Data taken from PubChem BioAssay (Tox21).
A number with no mark means an inactive call. Inconclusive results are not listed. Entries that show only a call come without a potency. Active and inactive are the calls of the source. Unless noted, calls follow the shape of the dose curve; as a rule, active = well fitted curve in the direction sought with a large enough effect in the repeat runs; inconclusive = weak or mixed curves; inactive = no such curve, though single readings can be large; an effect the other way counts as inactive or inconclusive.

Legend:
[1] = qHTS assay to identify small molecule agonists of the hypoxia (HIF-1) signaling pathway (AID 1224846; active = well fitted activation curve with a large enough effect in the signal ratio in the repeat runs, not every such curve was filed as active; the % refers to the signal ratio)
How it was run: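 Compounds added to ME-180 cells carrying hypoxia-response-element beta-lactamase reporter (0.5% dialyzed FBS, 5 h preplating), 17 h at 37C; agonist activity detected by CCF4-AM B/G FRET read-out.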

[2] = qHTS assay to identify small molecule agonists of H2AX - cell viability counter screen (AID 1224847; calls by dose curve; also: nearly all actives have a fitted effect of over 30% in size; also: potency is read from the fitted curve at half-maximal effect)
How it was run: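 CHO-K1 wt, 1000 cells/well, o/n 37C; cpds 15 conc, 3 h 37C, 0.76% DMSO; CellTiter-Glo, 30 min RT, luminescence.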

[3] = qHTS RealTime-Glo MT Cell Viability Assay in HEK293 cells - 32 hour (AID 1224868); also: nearly all actives have a fitted effect of over 50% in size; also: potency is read from the fitted curve at half-maximal effect
How it was run: (§1)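 Reads taken at 0, 8, 16, 24, 32 and 40 h from the same wells. HEK293 cells (600/well) carried RealTime-Glo reagents from seeding, with compound added after a 5 h settle at 37 C.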

[4] = A CellTox Green Cytotoxicity Assay to monitor cytotoxicity in HEK293 cells - 0 hour (AID 1224869); also: nearly all actives have a fitted effect of over 50% in size
How it was run: (§2)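 Fluorescence from a DNA-binding dye excluded by viable cells was measured repeatedly in the same HEK293 wells (600 cells/well) during continuous compound exposure at 37 C. Each assay gives one read point: 0, 8, 16, 24, 32 or 40 h.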

[5] = qHTS RealTime-Glo MT Cell Viability Assay in HepG2 cells - 40 hour (AID 1224870); also: nearly all actives have a fitted effect of over 50% in size
How it was run: (§3)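 HepG2 cells mixed with RealTime-Glo MT reagents (NanoLuc plus cell-permeant prosubstrate) were seeded at 600 cells/well, incubated 5 h at 37 C/5% CO2, then pinned with compounds in DMSO; nonlytic luminescence tracked viability during 40 h treatment.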

[6] = qHTS RealTime-Glo MT Cell Viability Assay in HEK293 cells - 16 hour (AID 1224872); also: nearly all actives have a fitted effect of over 50% in size; also: potency is read from the fitted curve at half-maximal effect
How it was run: as §1

[7] = qHTS RealTime-Glo MT Cell Viability Assay in HEK293 cells - 40 hour (AID 1224874); conditions: RealTime-Glo luminescence; max response: hits give low values; also: nearly all actives have a fitted effect of over 50% in size; also: potency is read from the fitted curve at half-maximal effect
How it was run: (§4)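 Luminescence, which tracks viable cell number through reduction of the prosubstrate to a NanoLuc substrate, was read over continuous 37 C culture. Cells (600/well) were premixed with reagent and rested 5 h before 23 nL of compound in DMSO was pinned.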

[8] = A CellTox Green Cytotoxicity Assay to monitor cytotoxicity in HEK293 cells - 24 hour (AID 1224875); also: series mostly up to about 77 µM; nearly all actives have a fitted effect of over 45% in size
How it was run: as §2

[9] = qHTS RealTime-Glo MT Cell Viability Assay in HEK293 cells - 0 hour (AID 1224880); also: top concentration of the series differs between compounds; nearly all actives have a fitted effect of over 45% in size
How it was run: as §4

[10] = A CellTox Green Cytotoxicity Assay to monitor cytotoxicity in HEK293 cells - 40 hour (AID 1224871); also: nearly all actives have a fitted effect of over 45% in size
How it was run: as §2

[11] = qHTS RealTime-Glo MT Cell Viability Assay in HepG2 cells - 8 hour (AID 1224873); also: nearly all actives have a fitted effect of over 55% in size
How it was run: as §3

[12] = A CellTox Green Cytotoxicity Assay to monitor cytotoxicity in HepG2 cells - 16 hour (AID 1224876); also: nearly all actives have a fitted effect of over 45% in size
How it was run: (§5)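 Real-time cytotoxicity: fluorescence of a cell-impermeant cyanine dye binding DNA of dead HepG2 cells, measured repeatedly (0–40 h) during compound exposure at 37 C. Cells seeded 600/well with reagent, dosed after 5 h.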

[13] = qHTS RealTime-Glo MT Cell Viability Assay in HepG2 cells - 32 hour (AID 1224877); also: nearly all actives have a fitted effect of over 55% in size
How it was run: (§6)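 HepG2 suspension premixed with RealTime-Glo reagents is plated at 600 cells per well and left 5 h at 37 C/5% CO2. Compounds in DMSO then go in, and bioluminescence reflecting viable cell number is recorded over 40 h.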

[14] = A CellTox Green Cytotoxicity Assay to monitor cytotoxicity in HepG2 cells - 24 hour (AID 1224878); also: nearly all actives have a fitted effect of over 45% in size
How it was run: as §5

[15] = A CellTox Green Cytotoxicity Assay to monitor cytotoxicity in HepG2 cells - 40 hour (AID 1224879); also: nearly all actives have a fitted effect of over 40% in size
How it was run: as §5

[16] = A CellTox Green Cytotoxicity Assay to monitor cytotoxicity in HEK293 cells - 32 hour (AID 1224881); also: nearly all actives have a fitted effect of over 40% in size
How it was run: as §2

[17] = qHTS RealTime-Glo MT Cell Viability Assay in HepG2 cells - 24 hour (AID 1224867); also: nearly all actives have a fitted effect of over 50% in size
How it was run: as §6

[18] = A CellTox Green Cytotoxicity Assay to monitor cytotoxicity in HepG2 cells - 0 hour (AID 1224882); also: nearly all actives have a fitted effect of over 35% in size
How it was run: as §5

Row | Structure (SMILES) | outcome [1] | Potency [2] | Potency [3] | Potency [4] | Potency [5] | Potency [6] | Potency [7] | Potency [8] | Potency [9] | Potency [10] | Potency [11] | max response [7] [%] | Potency [12] | Potency [13] | Potency [14] | Potency [15] | Potency [16] | Potency [17] | Potency [18]
1 | CCN(CC)c1c([N+](=O)[O-])cc(C(F)(F)F)c(N)c1[N+](=O)[O-] | inactive | 113 µM (active) | 19.5 µM (active) | inactive | inactive | 12.3 µM (active) | 21.9 µM (active) | inactive | inactive |  |  |  |  |  |  |  |  |  | 
2 | Fc1cccc(Cl)c1CCl | inactive | inactive | inactive | inactive | inactive | inactive |  | inactive | inactive | inactive | inactive | -1.59 | inactive | inactive | inactive | inactive | inactive |  | 
3 | CCOC(=O)OC1=C(c2cc(C)ccc2C)C(=O)NC12CCC(OC)CC2 (stereo not drawn) | inactive | inactive | inactive | inactive | inactive | inactive |  | inactive | inactive |  | inactive | -0.185 | inactive | inactive | inactive | inactive | inactive | inactive | 
4 | ClC1=C(Cl)[C@]2(Cl)[C@H]3[C@H]([C@H]4C=C[C@H]3C4)[C@@]1(Cl)C2(Cl)Cl | inactive | inactive | inactive | inactive | inactive | inactive |  |  | inactive |  | inactive | -13.1 | inactive |  | inactive | inactive |  | inactive | inactive
5 | COc1ccc([N+](=O)[O-])cc1O | inactive | inactive | inactive |  | inactive | inactive |  | inactive | inactive | inactive | inactive | 1.5 | inactive |  | inactive | inactive | inactive | inactive | inactive
6 | CCCCCCCCCCCCBr | inactive | inactive | inactive | inactive | inactive | inactive |  | inactive | inactive |  | inactive | -12.1 | inactive | inactive | inactive | inactive | inactive | inactive | inactive
7 | CC(=O)[O-].[Tl+] | inactive | inactive |  |  | inactive | inactive | 27.7 µM (active) | inactive | inactive |  | inactive |  | inactive | inactive | inactive | inactive | inactive | inactive | 
8 | NC(=O)c1ccc(N)nc1 | inactive | inactive |  |  | inactive | inactive |  |  | inactive | inactive | inactive |  | inactive |  | inactive | inactive | inactive | inactive | inactive
9 | O=C(Cl)c1ccc(Cl)cc1 | inactive | inactive |  | inactive |  |  |  | inactive | inactive |  |  |  | inactive | inactive | inactive | inactive | inactive | inactive | inactive
10 | CN(CCCC(=O)c1cccnc1)N=O | inactive | inactive | inactive | inactive |  | inactive |  | inactive | inactive | inactive | inactive | 13.5 | inactive |  | inactive | inactive | inactive | inactive | inactive
11 | Cn1[nH]nnc1=S | inactive | inactive | inactive | inactive | inactive | inactive |  | inactive | inactive | inactive | inactive | 4.93 | inactive | inactive | inactive | inactive | inactive |  | inactive
12 | CC(O)C#N (stereo not drawn) | inactive | inactive | inactive | inactive |  | inactive |  | inactive | inactive | inactive |  | -0.282 | inactive | inactive | inactive | inactive | inactive | inactive | inactive
13 | CC(C)OS(C)(=O)=O | inactive | inactive | inactive | inactive | inactive | inactive |  |  | inactive | inactive | inactive |  | inactive | inactive | inactive | inactive | inactive | inactive | inactive
14 | Clc1ccc(Oc2ccccc2)cc1 | inactive | inactive | inactive |  | inactive | inactive |  |  | inactive |  | inactive | -29.2 | inactive | inactive | inactive | inactive |  | inactive | inactive
15 | Cc1cc(Cl)ccc1O[C@H](C)C(=O)O | inactive | inactive | inactive |  |  | inactive |  | inactive | inactive | inactive | inactive | -1.32 | inactive | inactive | inactive | inactive | inactive | inactive | inactive
16 | COc1cc(N)c(Cl)cc1C(=O)NC1CN2CCC1CC2 (stereo not drawn) | inactive | inactive | inactive | inactive | inactive | inactive |  | inactive | inactive |  | inactive |  | inactive | inactive | inactive | inactive | inactive | inactive | inactive
